This is an account of results in article PMC8384837, “Expanding the binding specificity for RNA recognition by a PUF domain”.

Substitutions are numbered along the chain they refer to.

What all share (test): yeast three-hybrid, YBZ-1, SC-Leu-His + 0.5 mM 3-AT, 4 days
Conditions in all cases: tags: N-Gal4 AD-HA kept; label: inside an RPR1-promoter hybrid RNA with tandem MS2 sites; ssRNA

The target of experiment [1] is PUM1 PUF domain R1-RGM (Homo sapiens, UniProt Q14671 828-1176, S863R;R864G;Q867M). In short, it runs like this:
(§1)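 Matching RNA elements and Pumilio-1 PUF domain libraries, randomized at the three base-contacting residues of every repeat, were co-expressed from a centromeric plasmid in strain YBZ-1 (LexA–MS2 coat fusion, HIS3 reporter). The repeat regions were PCR-amplified and Illumina-sequenced from cells grown four days on SC-Leu (input) or SC-Leu-His + 0.5 mM 3-AT (selection). The interaction score is the log change in variant frequency from input to selection. It is computed in log2, with a pseudocount of 1 for absent variants.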

For experiment [2], the target named is T1, PUM1 PUF domain R6-RFR (Homo sapiens, UniProt Q14671 828-1176, N1043R;Y1044F;Q1047R).
T1 sequence: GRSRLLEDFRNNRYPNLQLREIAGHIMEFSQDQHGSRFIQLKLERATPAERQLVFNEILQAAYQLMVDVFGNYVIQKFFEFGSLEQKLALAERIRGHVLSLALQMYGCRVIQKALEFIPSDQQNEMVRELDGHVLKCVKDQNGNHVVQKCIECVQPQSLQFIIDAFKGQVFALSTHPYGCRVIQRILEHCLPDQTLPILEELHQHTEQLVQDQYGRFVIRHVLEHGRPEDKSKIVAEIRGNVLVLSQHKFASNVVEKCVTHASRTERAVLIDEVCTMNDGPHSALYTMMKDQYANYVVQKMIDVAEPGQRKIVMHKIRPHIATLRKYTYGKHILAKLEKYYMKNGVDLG
In outline:
as §1

In experiment [3] the target is PUM1 PUF domain R5-KFA (Homo sapiens, UniProt Q14671 828-1176, C1007K;R1008F;Q1011A). In short, it runs like this: as §1
PUM1 PUF domain R5-KFA, sequence (Q14671 828-1176 C1007K/R1008F/Q1011A): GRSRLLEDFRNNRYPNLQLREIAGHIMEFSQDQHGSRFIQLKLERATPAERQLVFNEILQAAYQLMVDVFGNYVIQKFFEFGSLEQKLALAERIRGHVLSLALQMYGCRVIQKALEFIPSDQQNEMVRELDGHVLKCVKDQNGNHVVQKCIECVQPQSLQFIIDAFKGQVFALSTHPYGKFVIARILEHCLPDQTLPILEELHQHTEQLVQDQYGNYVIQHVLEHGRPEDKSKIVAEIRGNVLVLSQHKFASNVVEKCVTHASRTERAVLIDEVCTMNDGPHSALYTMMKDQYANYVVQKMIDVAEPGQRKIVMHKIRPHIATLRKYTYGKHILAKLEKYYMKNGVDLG
Experiment [4] deals with T2, PUM1 PUF domain R6-CYR (Homo sapiens, UniProt Q14671 828-1176, N1043C;Q1047R).
T2 sequence: T1 sequence with R216C, F217Y
In short, it runs like this:
as §1

Experiment [5] has as its target PUM1 PUF domain R8-YWR (Homo sapiens, UniProt Q14671 828-1176, N1122Y;Y1123W;Q1126R). In short, it runs like this:
as §1

Experiment [6] addresses PUM1 PUF domain R8-TYR (Homo sapiens, UniProt Q14671 828-1176, N1122T;Q1126R). In outline:
as §1

The target in experiment [7] is PUM1 PUF domain R8-TFK (Homo sapiens, UniProt Q14671 828-1176, N1122T;Y1123F;Q1126K). In outline:
as §1

Experiment [8] concerns the target PUM1 PUF domain R3-RAY (Homo sapiens, UniProt Q14671 828-1176, C935R;R936A;Q939Y). In short, it runs like this: as §1
Experiment [9] addresses PUM1 PUF domain R1-GQK (Homo sapiens, UniProt Q14671 828-1176, S863G;R864Q;Q867K). In outline: as §1
For experiment [10], the target named is PUM1 PUF domain R1-KYS (Homo sapiens, UniProt Q14671 828-1176, S863K;R864Y;Q867S). In outline: as §1

“GGCUAGAACUAGUGGAUCCCCCGGCGCCCGGCGGCUCGAGCCCGGGUAAGUGUAAAUUGUCUGCAUGCCGCCGGGCGCCAUGCCUGCAGGUCGACUCUAGAAAACAUG”: the binding signal in [1] was 2.74 log2 enrichment (interaction score).

In the case of “GGCUAGAACUAGUGGAUCCCCCGGCGCCCGGCGGCUCGAGCCCGGGUAAGUGAAAAUAGUCUGCAUGCCGCCGGGCGCCAUGCCUGCAGGUCGACUCUAGAAAACAUG”, the binding signal in [2] was 1.66 log2 enrichment (interaction score).

Turning to “GGCUAGAACUAGUGGAUCCCCCGGCGCCCGGCGGCUCGAGCCCGGGUAAGUGUAAAUAGUCUGCAUGCCGCCGGGCGCCAUGCCUGCAGGUCGACUCUAGAAAACAUG”, the binding signal in [3] was 4.26 log2 enrichment (interaction score); in [4], 5.11 log2 enrichment (interaction score); in experiment [5], 4.66 log2 enrichment (interaction score); in experiment [2] it was 3.75 log2 enrichment (interaction score); in [6] it was 4.56 log2 enrichment (interaction score); in experiment [7], 2.11 log2 enrichment (interaction score).

As to “GGCUAGAACUAGUGGAUCCCCCGGCGCCCGGCGGCUCGAGCCCGGGUAAGUGCAAAUAGUCUGCAUGCCGCCGGGCGCCAUGCCUGCAGGUCGACUCUAGAAAACAUG”, in experiment [4], the binding signal is 5.44 log2 enrichment (interaction score).

For “GGCUAGAACUAGUGGAUCCCCCGGCGCCCGGCGGCUCGAGCCCGGGUAAGUGUAAUUAGUCUGCAUGCCGCCGGGCGCCAUGCCUGCAGGUCGACUCUAGAAAACAUG”, the binding signal in [8] was 3.92 log2 enrichment (interaction score).

As to “GGCUAGAACUAGUGGAUCCCCCGGCGCCCGGCGGCUCGAGCCCGGGUAAGUGUUAAUAGUCUGCAUGCCGCCGGGCGCCAUGCCUGCAGGUCGACUCUAGAAAACAUG”, the binding signal in experiment [3] was 4.8 log2 enrichment (interaction score).

As to “GGCUAGAACUAGUGGAUCCCCCGGCGCCCGGCGGCUCGAGCCCGGGUAAGUGUAAAUCGUCUGCAUGCCGCCGGGCGCCAUGCCUGCAGGUCGACUCUAGAAAACAUG”, the figures for the binding signal in [9], in experiment [10] and in experiment [1] were 3.53 log2 enrichment (interaction score), 5.18 log2 enrichment (interaction score) and 0.98 log2 enrichment (interaction score), respectively.

As to “GGCUAGAACUAGUGGAUCCCCCGGCGCCCGGCGGCUCGAGCCCGGGUAAGCGUAAAUAGUCUGCAUGCCGCCGGGCGCCAUGCCUGCAGGUCGACUCUAGAAAACAUG”, the binding signal is 4.53 log2 enrichment (interaction score) in [5], 5.46 log2 enrichment (interaction score) in experiment [6] and 5.88 log2 enrichment (interaction score) in [7].

In the case of “GGCUAGAACUAGUGGAUCCCCCGGCGCCCGGCGGCUCGAGCCCGGGUAAGUGUCAAUAGUCUGCAUGCCGCCGGGCGCCAUGCCUGCAGGUCGACUCUAGAAAACAUG”, the binding signal in [3] was 4.46 log2 enrichment (interaction score).
